Data on 91 molecules can be found in ChEMBL document CHEMBL3988442, “University of Dundee, Small-Polar-MMV Screening Library” (2021).

In all, about 48,000 compounds went through this assay and about 13,000 (27%) showed an effect of 50% or more. The list shows a part of the results.

For this test, the system named is Wolbachia pipientis. The test can be described thus: Anti-Wolbachia Cell-Based Screen. It counts as functional. Details: scale not given: in the data most compounds retested in dose-response had high values. The following applies: 5 µM.
Regarding `COCc1cc(CNc2cnn(CC(F)F)c2)ccc1OC`, the “Percent Effect” value is reported as 109.5%.

Consider `CCN(Cc1ccc2c(c1)OCCO2)C(=O)NCc1nc(C)cs1`, for which the “Percent Effect” value was -0.008456%.

In the case of `O=C(NCC1CC1)C1CN(C(=O)c2ccncc2)CC12CCOCC2` (stereo unspecified), the “Percent Effect” value is on record as -0.9426%.

For the molecule `Cc1nc(N2CCCC(C)C2)nc2cc(S(C)(=O)=O)ccc12` (stereo unspecified), the “Percent Effect” value was found to be -6.696%.

As to `CCn1ccnc1CNCC1CCCN1c1cccnn1` (stereo unspecified), the “Percent Effect” value is recorded as -7.119%.

Consider `COc1ccc(-c2noc(C(N)CCSC)n2)cc1` (stereo unspecified), for which the “Percent Effect” value amounted to 92.78%.

`COCCN(Cc1noc(-c2ccc(OC)cc2)n1)C1CC1`: the “Percent Effect” value is listed as 20.29%.

In the case of `CCC(Nc1ccc(Oc2cccc(C#N)c2)cc1)C(N)=O` (stereo unspecified), the “Percent Effect” value is reported as 18.43%.

With `CC1CCCCN1c1nc2c(c(=O)[nH]1)CCN(Cc1ccccc1F)C2` (stereo unspecified), the “Percent Effect” value stood at 109.6%.

Turning to `CN(C)CCN1CCO[C@H]2CN(C(=O)c3ccsc3)C[C@H]21.O=C(O)C(F)(F)F.O=C(O)C(F)(F)F`, the “Percent Effect” value is reported as 117.2%.

Consider `Cc1cnc(CNC(=O)NCCOc2ncccc2Cl)s1`, for which the “Percent Effect” value came out at 0.4061%.

As for `OC(CN1CCCc2cc(OC(F)F)ccc21)Cn1cccn1` (stereo unspecified), the “Percent Effect” value is -16.69%.

For `CCn1nc(C)c(CN(CCOC)C(=O)c2cnc(C)nc2O)c1C`, the “Percent Effect” value is reported as -5.757%.

Turning to `CCOC(=O)c1c(NC(=O)C2CCN(C(C)=O)CC2)sc(C)c1CC`, the “Percent Effect” value was 114.1%.

`COc1c(CNC(c2ccc(F)cc2)c2nccn2C)c(C)nn1C` (stereo unspecified): the “Percent Effect” value is listed as -17.53%.

Consider `CCc1nnc(CN2CCCCC2Cn2nc(C)nc2C)o1` (stereo unspecified), for which the “Percent Effect” value is 93.98%.

For the molecule `COCCN(C(=O)c1c[nH]c2ncccc12)C1CCCC1`, the “Percent Effect” value is 6.84%.

On to `Cc1cnn(CC2CN(Cc3nnc(C4CC4)n3C)CCO2)c1` (stereo unspecified), for which the “Percent Effect” value worked out at 99.89%.

Take `Cc1noc(-c2ccc(N(C)Cc3cccnc3)nc2)n1`: the “Percent Effect” value worked out at -25.91%.

On to `CCCOCCOC(=O)c1ccc2c(c1)[nH]c(=O)n2C`, for which the “Percent Effect” value is given as -3.927%.

For the molecule `CCC(NCc1cccc(Cl)c1)c1ccccc1OCC(=O)NC` (stereo unspecified), the “Percent Effect” value is recorded as -3.101%.

Regarding `O=C1C(Sc2nc(=O)ccn2C2CC2)CCN1c1ccccc1F` (stereo unspecified), the “Percent Effect” value is recorded as -10.52%.

Consider `O=C(NCCCc1ccc(O)cc1)C1(O)Cc2ccccc2C1`, for which the “Percent Effect” value is given as -1.893%.

Turning to `CC(C)CC(NC(=O)CN(C)C(=O)c1ccco1)c1cccs1` (stereo unspecified), the “Percent Effect” value was found to be 25.03%.

In the case of `CCC(=O)N1CCC2(CC1)CC(CC(N)=O)c1ccc(F)cc12` (stereo unspecified), the “Percent Effect” value was 3.39%.

As to `CC(=O)c1cc(CN2CCCC2c2nc3ccc(C)cc3[nH]2)cs1` (stereo unspecified), the “Percent Effect” value was determined as -31.75%.

On to `Clc1ccc(OCCCN2CCOC(Cn3cncn3)C2)cc1` (stereo unspecified), for which the “Percent Effect” value was 88.34%.

Regarding `COCCNCc1cc2ccc(C)c(C)c2[nH]c1=O`, the “Percent Effect” value was 110.6%.

Turning to `CCCNC(=O)c1cc2c(c3ccccc3n2C)n1C(=O)N(C)C`, the “Percent Effect” value was -57.33%.

With `CCn1ncc2c1NC(=O)CC2c1cnc(NCc2ccccc2)nc1` (stereo unspecified), the “Percent Effect” value is reported as 4.243%.

As to `COC(=O)c1cccc(C(=O)N2CCN(c3ccc(OC)cc3)CC2)n1`, the “Percent Effect” value is 142.3%.

For `O=C1CN(C(=O)c2cc(Cl)ccc2F)c2ccncc2N1`, the “Percent Effect” value stood at -25.93%.

`NC(=O)c1ccc(OCCC(=O)NC2CCc3c(F)cccc32)cc1` (stereo unspecified): the “Percent Effect” value is recorded as 19.22%.

As for `CN(Cc1ccccc1)C(=O)c1cc2c(c(S(N)(=O)=O)c1)CCC2`, the “Percent Effect” value is -0.2198%.

Regarding `O=C1N(Cc2ccccc2F)CCCC12CCN(C1CCSCC1)C2` (stereo unspecified), the “Percent Effect” value came out at -13.98%.

Turning to `Cn1nc(COCC2CC2)c2c1CCN(C(=O)c1ccno1)C2`, the “Percent Effect” value was 2.608%.

For the molecule `N#Cc1ncn(CCS(=O)(=O)c2ccc(Br)cc2)n1`, the “Percent Effect” value was 14.03%.

For the molecule `Cc1nc(CN2C(=O)C[C@@H]3[C@@H]2CCN3S(=O)(=O)C2CC2)cs1`, the “Percent Effect” value came out at 97.85%.

`CC(C)[C@H](NS(C)(=O)=O)C(=O)NCc1cc(-c2ccccc2)n[nH]1`: the “Percent Effect” value came out at 101.1%.

In the case of `Cc1cc(N[C@@H](CO)c2ccccc2)n2nc(C)c(C)c2n1`, the “Percent Effect” value was -10.16%.

Consider `c1ccc(-n2ccc(CN3CCCCC3Cn3cncn3)n2)cc1` (stereo unspecified), for which the “Percent Effect” value was found to be 140.8%.

Take `O=C(c1cnc(-c2ncccn2)s1)N1CCCC1Cn1cccn1` (stereo unspecified): the “Percent Effect” value is recorded as 93.22%.

As to `CCOC1COC2(CCN(S(=O)(=O)c3cccc(F)c3)CC2)C1` (stereo unspecified), the “Percent Effect” value is -12.88%.

Consider `Cc1ccc(S(=O)(=O)N2C[C@@H]3C[C@@H](NC(=O)C(C)(C)C)[C@@H]3C2)cc1`, for which the “Percent Effect” value is -7.611%.

In the case of `O=C(NC1CC1)C1CCN(Cn2nc(-c3ccccc3)oc2=O)CC1`, the “Percent Effect” value is listed as 10.01%.

As for `O=C(c1ccc[nH]1)N1C[C@H](OCc2ccccn2)[C@H]2COC[C@H]21`, the “Percent Effect” value stood at 111.2%.

With `CO[C@H]1CN(S(=O)(=O)c2ccc(F)cc2)C[C@@]12CCCO2`, the “Percent Effect” value turned out to be 187.7%.

`Cc1cc(C(=O)NS(=O)(=O)Cc2ccon2)c(C)o1`: the “Percent Effect” value is listed as 30.96%.

On to `CCN(C)CC(=O)N1CCc2nc(NC)nc(C(=O)N3CCCC3)c2C1`, for which the “Percent Effect” value is reported as 92.7%.

`c1ccc(Cc2nnc(CN3CCCC3Cn3cccn3)o2)cc1` (stereo unspecified): the “Percent Effect” value was found to be 131.9%.

Take `CN1CCN(CCCN(C)S(=O)(=O)C2CCCCC2)CC1`: the “Percent Effect” value is -3.997%.

For `CC(=O)N(Cc1noc(C2CC2)n1)C1CCN(Cc2ccncc2)C1` (stereo unspecified), the “Percent Effect” value stood at 0.6841%.

In the case of `CCN(Cc1ccco1)C(=O)C1=NN(c2ccccc2)C(=O)CN1`, the “Percent Effect” value was 5.452%.

For the molecule `Cn1c(NC(=O)CCS(=O)(=O)C2CCCC2)nc2cc(Cl)ccc21`, the “Percent Effect” value is 1.786%.

`Cc1ccn(-c2ccccc2NCc2cccnc2)n1`: the “Percent Effect” value is -3.836%.

Consider `CCc1ccc(C(=O)N(CC(F)(F)F)C2CCCOC2)o1` (stereo unspecified), for which the “Percent Effect” value is listed as 5.996%.

On to `CCn1cnnc1CN(C)c1nccc(C2CCCC2)n1`, for which the “Percent Effect” value is recorded as -5.507%.

For the molecule `CC(C)=CCN1CCC2(CC1)CC(=O)N(Cc1cc(F)cc(F)c1)C2`, the “Percent Effect” value is listed as 132.9%.

Regarding `Cc1ccsc1CN(C)c1nc2c(cnn2C(C)(C)C)c(=O)[nH]1`, the “Percent Effect” value was -15.84%.

Consider `Cc1nnc(N2CCCC2)c(C(N)=O)c1C`, for which the “Percent Effect” value is reported as -23.35%.

Regarding `O=C(Nc1ccccc1N1CCOC1=O)N1CCSCC1`, the “Percent Effect” value is reported as -8.317%.

`Cc1ccc(NC(=O)N(C)CC(O)COCCOC(C)C)c(Br)c1` (stereo unspecified): the “Percent Effect” value is -14.49%.

With `CCc1ncnc2c1CCN(Cc1ccc(OC)cc1)CC2.O=C(O)C(F)(F)F`, the “Percent Effect” value was -14.19%.

Take `O=C(CCn1cnnc1)N1CCCC(c2ncc[nH]2)C1` (stereo unspecified): the “Percent Effect” value is -20.34%.

For the molecule `CCN(C)CC(C)Cn1cnc(-c2ccccc2)c1-c1cncn1CC` (stereo unspecified), the “Percent Effect” value came out at 1.36%.

On to `CC(=O)N1CCCN(C(=O)NCc2cc[nH]n2)CC1`, for which the “Percent Effect” value is reported as -2.345%.

On to `c1cnnc(N2CCCC(NCc3nnc(-c4ccco4)o3)C2)c1` (stereo unspecified), for which the “Percent Effect” value came to 5.713%.

`COc1cccc(-c2nccnc2C2CCN(C(C)=O)CC2)c1`: the “Percent Effect” value was determined as -11.4%.

Regarding `O=C(NCCCNc1ccc(C(F)(F)F)cn1)c1ccc(F)cc1F`, the “Percent Effect” value came out at 139.7%.

Turning to `CC(C)N1CCN(C(=O)c2ccccc2NCc2cccnc2)CC1`, the “Percent Effect” value is 80.75%.

In the case of `CNC(=O)CCc1cccc(C2CCCN(c3cc(C)ncn3)C2)n1` (stereo unspecified), the “Percent Effect” value came to 97.41%.

For the molecule `O=C(CN1CC(n2cccn2)C1)NCC1(c2ccccc2)CCC1`, the “Percent Effect” value was 14.59%.

As to `Cn1ncnc1-c1ccnc(NCc2ccncc2)n1`, the “Percent Effect” value is given as 2.269%.

In the case of `Cc1ccc(C(=O)NC2CCN(C(=O)Nc3ccccn3)CC2)s1`, the “Percent Effect” value amounted to 106.5%.

Take `CCC(NCc1ccccc1Cl)c1ccccc1OCC(=O)NC` (stereo unspecified): the “Percent Effect” value is -10.16%.

For the molecule `CCN(c1ccccc1)S(=O)(=O)c1cc(C(=O)O)cc2c1CCC2`, the “Percent Effect” value stood at 1.015%.

With `N#Cc1ccc(F)c(CN2CCCC2Cn2cncn2)c1` (stereo unspecified), the “Percent Effect” value was determined as 0.2616%.

In the case of `CC(=O)NCC(=O)N1CCN(CCN(C)C)c2ncccc2C1.O=C(O)C(F)(F)F.O=C(O)C(F)(F)F`, the “Percent Effect” value is -13.2%.

For `COc1nc2c(cc1C(=O)NCCc1nc(C)c(C(=O)O)s1)CCC2`, the “Percent Effect” value is -5.377%.

On to `CCc1nnc2n1CCN(C(=O)c1ccccc1OCC1CC1)C2`, for which the “Percent Effect” value is given as -2.361%.

Take `CN(Cc1ccco1)C[C@H]1OC[C@@H]2CN(c3ncc(F)cn3)CC[C@@H]21.O=C(O)C(F)(F)F.O=C(O)C(F)(F)F`: the “Percent Effect” value was 81.17%.

For the molecule `CNC(=O)CN1CCC(CN(C)Cc2ccncc2Cl)CC1`, the “Percent Effect” value was found to be 104.1%.

Consider `COCCCn1cnnc1C(C)NC(=O)c1[nH]c2ccc(C)cc2c1C` (stereo unspecified), for which the “Percent Effect” value is given as 21.75%.

Regarding `Cc1noc(C)c1CN1CCCC1c1nnc2ccccn12` (stereo unspecified), the “Percent Effect” value is listed as 107.8%.

Turning to `CN(C)S(=O)(=O)N1CC[C@]2(C[C@H](OCc3ccccn3)CO2)C1.O=C(O)C(F)(F)F`, the “Percent Effect” value is reported as 14.62%.

For the molecule `COc1ccc(CCN2CCCC2Cn2nc(C)nc2C)cc1` (stereo unspecified), the “Percent Effect” value is listed as -8.655%.

Turning to `CS(=O)(=O)N1CCCC12CCCN(C(=O)c1ccc3[nH]ccc3c1)C2` (stereo unspecified), the “Percent Effect” value is reported as 11.97%.

For the molecule `O=C(C1CCCCC1)N1CCN(Cc2nc(-c3ccco3)no2)CC1`, the “Percent Effect” value was 98.36%.

For `Cc1nn(CC(=O)N2CCN(c3cnccn3)CC2)c(C)c1Cl`, the “Percent Effect” value was 4.895%.

With `CS(=O)(=O)Nc1cccc(CNC(=O)CCc2ccsc2)c1`, the “Percent Effect” value is listed as -4.988%.

Regarding `Cc1cc(N(C)C)nc(N(C)Cc2csc(C)n2)n1`, the “Percent Effect” value is -1.887%.
